# Source: PubChem BioAssay AID488975 (Johns Hopkins Ion Channel Center, 2010)
# About 2,600 (0.84%) of roughly 310,000 compounds were called active.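 Rule for the calls: active = B-score over 3 SD under the library average, and starting fluorescence ratio not unusually high; inactive = the rest.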 Only a selection was taken, and actives are over-represented in it overall. The source holds several records for some structures; these can differ, active in one and inactive in another.
# Target: High affinity choline transporter 1 (Homo sapiens) (UniProt Q9GZV3)
# Assay: inhibitors of human choline transporter CHT (AID 488975);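 for B-score: choline stimulus applied at its EC90 after an EC20 pre-addition; B-score computed on integrated fluorescence ratio after choline addition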
# Conditions: CHT-expressing cells, membrane potential dye, choline response, at 10 µM; hits give low values
# High affinity choline transporter 1 (Homo sapiens), sequence (Q9GZV3 whole entry, looked up): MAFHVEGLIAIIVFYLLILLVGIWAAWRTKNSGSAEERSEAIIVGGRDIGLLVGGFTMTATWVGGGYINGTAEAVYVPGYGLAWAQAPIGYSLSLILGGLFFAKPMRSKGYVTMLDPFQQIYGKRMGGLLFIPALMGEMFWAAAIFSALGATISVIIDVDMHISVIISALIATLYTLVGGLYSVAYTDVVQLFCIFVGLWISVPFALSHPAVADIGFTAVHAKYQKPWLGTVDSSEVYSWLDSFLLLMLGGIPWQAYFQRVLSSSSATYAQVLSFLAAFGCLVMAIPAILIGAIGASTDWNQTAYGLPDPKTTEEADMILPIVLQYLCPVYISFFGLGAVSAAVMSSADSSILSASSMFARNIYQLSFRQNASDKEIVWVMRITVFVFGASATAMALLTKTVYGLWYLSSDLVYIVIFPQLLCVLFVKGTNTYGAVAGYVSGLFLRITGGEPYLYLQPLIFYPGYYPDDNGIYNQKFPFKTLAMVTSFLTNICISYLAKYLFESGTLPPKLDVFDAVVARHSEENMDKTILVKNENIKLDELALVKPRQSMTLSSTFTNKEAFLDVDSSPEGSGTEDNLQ
SMILES,B-score,outcome
CCC(Oc1ccccc1C)C(=O)Nc1ccc(S(=O)(=O)Nc2cc(C)on2)cc1 (centres undefined),-6.05 (active),–
CCOCCCN(C)C1CCN(C(=O)c2oc3ccccc3c2NC(=O)COc2cccc(C)c2)CC1,-6.44 (active),–
COc1ccccc1/C=N/Nc1nc(C)c(C(C)=O)s1,inactive,–
O=C1Nc2ccccc2C12Nc1ccccc1S2 (centres undefined),inactive,–
COc1ccccc1CNC(=O)CCn1c(=O)sc2ccccc21,inactive,–
CN(C)c1ccc(Nc2c3c4c(cccc4n(C)c2=O)C(=O)c2ccccc2-3)cc1,-9.73 (active),–
FC(F)(F)c1cccc(NC(=S)Nc2cccc(Cl)c2)c1,-9.9 (active),–
C/C(=N/NC(=O)c1cc(Cl)ccc1O)C12CC3CC(CC(C3)C1)C2,-7.51 (active),–
COc1ccc2c(c1)[C@H]1[C@H](CO2)[C@H](c2ccccc2)[C@]2(C)C(=O)Nc3cc(F)c(F)cc3C(=O)N12,inactive,–
CCC(=O)Nc1nnc(S(=O)(=O)N2CCCc3ccccc32)s1,inactive,–
CC1CCCCN1CCCNC(=O)Cn1ncc2c([nH]c3ccccc32)c1=O (centres undefined),inactive,–
CN(C)c1ccc(C2N(C)C(=O)c3ccccc3N2C)cc1 (centres undefined),inactive,–
CN1C(=O)/C(=C/c2ccc(C(=O)NC3CCCC3)cc2)Oc2ccccc21,inactive,–
COc1cccc(NC(=O)CSc2nccn(-c3ccc4c(c3)OCCO4)c2=O)c1,inactive,–
CCN(CC)CCn1c2c(c(SCC(=O)Nc3nc4ccccc4s3)nc1=O)CCCC2,inactive,–
CCN(CC)c1ccc(S(=O)(=O)N2CCCCC2)cc1NC(=O)C1=COCCO1,inactive,–
N#Cc1ccc(C(=O)Nc2cccc3cccnc23)c(F)c1,-5.02 (active),–
CNC(=O)c1ccc2nc(NC(C)=O)sc2c1,inactive,–
O=C(NC1C2CC3CC(C2)CC1C3)c1ccc(N2CCNCC2)c([N+](=O)[O-])c1 (centres undefined),-5.53 (active),–
CC(Sc1nn(-c2ccc(Cl)cc2)c(=S)s1)C(=O)NCC1CCCO1 (centres undefined),inactive,–
COCCNC(=O)c1ccc(-n2c(SCc3cccnc3)nc3ccccc3c2=O)cc1,inactive,–
CCOC(=O)c1cnc2nc(SCc3ccccc3Cl)[nH]n2c1=O,inactive,–
COc1ccc(S(=O)(=O)NCc2cccnc2)cc1NC(=O)c1ccc(C)cc1,inactive,–
Cc1ccc(S(=O)(=O)CC(=O)Nc2c(C)n(C)n(-c3ccccc3)c2=O)cc1,inactive,–
Oc1ccccc1N1CCN(c2ncnc3sc(-c4ccccc4)cc23)CC1,inactive,–

SMILES,B-score,outcome
Cc1ccc(SCC(=O)Nc2nncs2)cc1,inactive,–
CC1(C)SC2C(NC(=O)COc3ccccc3)C(=O)N2C1C(=O)O (centres undefined),-6.15 (active),inactive
COc1ccc(CNC(=O)c2ccc3oc(C(C)C)nc3c2)cc1,inactive,–
O=C(CCc1ccccc1)NNC(=O)c1ccc(Br)cc1,inactive,–
Cc1cc(/C=C2/C(=N)N3C(=NC2=O)SN=C3S(C)(=O)=O)c(C)n1-c1ccccc1,inactive,–
Cc1ccn2c(=O)c(NC(=O)c3cccc4ccccc34)c(C)nc2c1,inactive,–
CC(Oc1ccc(Br)cc1)C(=O)NCC(c1ccco1)N1CCCCC1 (centres undefined),inactive,–
Cc1onc(-c2ccccc2Cl)c1C(=O)N(Cc1ccc(N(C)C)cc1)C(C)C,inactive,–
O=C(/C=C/c1cn(-c2ccccc2)nc1-c1ccc2c(c1)OCCO2)NCCCN1CCOCC1,-5.76 (active),–
OCc1ccc(-c2ccccc2)c(-c2ccccc2)c1,inactive,–
Cc1ccc2nc(SCC(=O)Nc3cccc4ccccc34)nc(=O)n2c1,inactive,–
COc1cc(C2C(C(=O)c3cccs3)=C(O)C(=O)N2CCN2CCOCC2)ccc1OCCC(C)C (centres undefined),inactive,–
Cc1cc(S(=O)(=O)Nc2ccc(C(=O)NCC(c3ccco3)N3CCCC3)cc2)ccc1F (centres undefined),inactive,–
Cc1cc(C(=O)OCC(=O)NCc2ccco2)c(C)n1-c1ccccc1,-10 (active),–
Cc1ccc2nc(Nc3ccccc3O)nc(-c3ccccc3)c2c1,inactive,–
C=CCOc1cccc(C2C(C(=O)c3ccc(C)o3)=C(O)C(=O)N2CCCn2ccnc2)c1 (centres undefined),inactive,–
Nc1nc(NCC(=O)O)nc(N2CCCCCC2)c1[N+](=O)[O-],inactive,–
Cc1ccc(S(=O)(=O)NCCC(=O)NC2CCN(Cc3ccccc3)CC2)cc1,inactive,–
CCN(CC)Cc1c(C(=O)N/N=C/c2cccc(OCc3ccc(F)cc3)c2)nnn1-c1nonc1N,-5.26 (active),–
COc1ccc(Cn2c(=O)sc3ccccc32)cc1OC,-5.56 (active),–
O=C(COC(=O)c1cc(S(=O)(=O)N2CCCCC2)ccc1Cl)NCc1ccco1,inactive,–
[O-][n+]1ccc(OCc2ccccc2)cc1,inactive,–
Cc1ccc(-c2nn(-c3ccccc3)cc2C(=O)NCCCN2CCCC2=O)cc1,inactive,–
CCN1C(=O)[C@@H]2[C@@H](c3ccc(-c4ccccc4)cc3)N3CCCC[C@@]3(C(=O)OC)[C@@H]2C1=O,inactive,–
COc1ccc([C@@H]2[C@@H]3C(=O)N(C(C)(C)C)C(=O)[C@@H]3[C@]3(Cc4ccccc4)C(=O)N(c4cccc(Br)c4)C(=O)N23)cc1,inactive,–

SMILES,B-score,outcome
CCN(C(=O)CSc1ncnc2c1cnn2-c1ccccc1)C1CCS(=O)(=O)C1 (centres undefined),inactive,–
Cc1ccc(-c2cc(=O)[nH]c(NCc3ccccc3)n2)cc1,inactive,–
CC1CC(C)(C)CC2(C1)NC(=O)N(CC(=O)Nc1nccs1)C2=O (centres undefined),inactive,–
COc1ccc2c(c1)OC(O)(C(F)(F)C(F)F)CC2=O (centres undefined),-5.18 (active),–
CN(Cc1ccccc1)CC(O)COc1ccc(CNCc2cc3ccccc3s2)cc1 (centres undefined),-5.57 (active),–
CCOc1ccc(S(=O)(=O)N2CCN(C(=S)NCC3CCCO3)CC2)cc1 (centres undefined),inactive,–
COc1ccccc1CCNC(=O)C(=O)NCCC1CCCCN1S(=O)(=O)c1cccs1 (centres undefined),inactive,–
Cc1cc(Nc2ccc(Br)cc2)nc2ccccc12,inactive,–
CN(CC(=O)NCc1ccc(Cl)cc1)S(=O)(=O)c1cccs1,inactive,–
Nc1nnc(SCn2nnc3ccccc3c2=O)s1,inactive,–
COc1ccc(NC(=O)c2sc(N)nc2-c2ccccc2)cc1,-8.57 (active),–
CCN(CC(=O)Nc1c(F)cccc1F)C(=O)c1ccc(-c2ccccc2)cc1,inactive,–
COc1cc(C(=O)N(C)Cc2cccc(OC)c2OC)ccc1OCC(=O)Nc1cccc(C(F)(F)F)c1,inactive,–
CCOc1ccc(C(=O)Nc2ccc(S(=O)(=O)Nc3cc(C)on3)cc2)cc1,inactive,–
CCCc1cc(=O)[nH]c(SCC(=O)c2c(N)n(CC(C)C)c(=O)n(C)c2=O)n1,inactive,–
O=C(COc1ccccc1Cl)Nc1ccccc1C(=O)NC1CC1,inactive,–
O=C(CCCN1C(=O)CSc2ncccc21)N1CCN(c2cccc(C(F)(F)F)c2)CC1,-9.61 (active),–
CC1(C)S[C@@H]2[C@H](N=CN3CCCCCC3)C(=O)N2[C@H]1C(=O)O,inactive,–
Cn1c(=N)n(CC(O)c2cccs2)c2ccccc21 (centres undefined),inactive,–
Cc1ccc(NNC(=O)c2c(F)cccc2Cl)cc1Cl,inactive,–
Cc1cccc(NC(=O)c2cccc(S(=O)(=O)N3CCCC3)c2)n1,inactive,–
COCCNc1nc(N)c([N+](=O)[O-])c(N2CCCCCC2)n1,inactive,–
COc1ccc2oc(C(=O)OCC(=O)N(CC(C)C)c3c(N)n(Cc4ccccc4)c(=O)[nH]c3=O)c(C)c2c1,inactive,–
O=C(Nc1ccc(C(=O)N2CCOCC2)cc1)Nc1cccc(C(F)(F)F)c1,inactive,–
Cc1ccc(S(=O)(=O)N2CCN(C(=O)Cc3sc(C)nc3-c3ccc(F)cc3)CC2)c(C)c1,inactive,–

SMILES,B-score,outcome
O=C(O)C1C2C=CC(C2)C1C(=O)NCc1ccccc1 (centres undefined),inactive,–
CCn1c(=O)cc(O)c2ccccc21,inactive,–
Cc1sc2nc(CSCC(=O)NC3CCCCC3)[nH]c(=O)c2c1C,inactive,–
Cc1ccc(CSCC(N)C(=O)O)cc1 (centres undefined),inactive,–
COC(=O)[C@]1(C)N[C@H](c2ccc(-c3ccc(Cl)c(Cl)c3)cc2)[C@@H]2C(=O)N(C)C(=O)[C@@H]21,inactive,–
CN(Cc1ccccc1F)C(=O)C(Cc1ccccc1)NC(=O)c1ccccc1 (centres undefined),inactive,–
COCCn1cnc2c1c(=O)n(Cc1ccc(Br)cc1)c(=O)n2Cc1ccccc1,inactive,–
Cc1cccc(-c2nc3ccc(C(=O)NCCN4CCN(C)CC4)cc3nc2-c2cccc(C)c2)c1,-5.67 (active),–
Cc1c(Cl)c([N+](=O)[O-])nn1CC(=O)NCC1CCCO1 (centres undefined),inactive,–
CN(CCO)c1ccc(/C=N/Nc2nncc3ccccc23)cc1,inactive,–
CN1CCN(CCCNC(=O)c2ccc(/C=C3\Oc4ccccc4N(Cc4ccc(Cl)cc4)C3=O)cc2)CC1,-7.25 (active),–
Oc1c(Cl)cc(Cl)c(Cl)c1Cc1c(O)c(Cl)cc(Cl)c1Cl,-6.87 (active),–
O=C(CCNC(=O)c1ccc(Br)cc1)NCCCc1ccccc1,inactive,–
N#CCN(C(=O)COC(=O)C1CC2CCCC(C1)C2=O)c1ccccc1 (centres undefined),inactive,–
O=C(CN1CCOCC1)Nc1cccc([N+](=O)[O-])c1,inactive,–
CC1CCC(NC(=O)c2ccc(N3CCCC3=O)cc2)CC1 (centres undefined),inactive,–
Cc1ccccc1-n1c(C)cc(/C=N/NC(=O)c2ccc(CN3CCOCC3)cc2)c1C,-9.28 (active),–
COc1ccc(S(=O)(=O)N2CCCCCC2)cc1C(=O)N(C)Cc1cccc(OC)c1OC,inactive,–
CC(C)c1ccc(NC(=O)C2CCCN(S(=O)(=O)c3cccnc3)C2)cc1 (centres undefined),inactive,–
Cc1ccc(CNC(=O)c2cc(-c3ccccc3C)n(CC3CC(c4cccc([N+](=O)[O-])c4)=NO3)n2)cc1 (centres undefined),inactive,–
O=C(CN1C(=O)CSc2ncccc21)N1CCOCC1,inactive,–
COc1ccc(Cl)cc1NC(=O)CN(C)C(=O)CNC(=O)C12CC3CC(CC(C3)C1)C2,inactive,–
COc1ccc(C(=O)O)cc1S(=O)(=O)NCc1cccnc1,inactive,–
